Source: PubChem BioAssay (NCATS)
Records with an inconclusive call do not appear. The list shows a part of the results. Activity calls are given as the source filed them. Unless noted, the call rests on the fitted dose curve; in most records, active means well fitted curve in the direction sought with a large enough effect; inconclusive means small, poorly fitted or top-dose-only effect, or another doubt; inactive means no such curve, though single readings can be large; an effect the other way counts as inactive or inconclusive.

How the values were obtained:
[1] = biological target: DNA polymerase iota (Homo sapiens) (UniProt Q9UNA4); test: qHTS for Inhibitors of Polymerase Iota: Confirmatory Assay for Cherry-picked Compounds (AID 720496); details: Pol iota primer extension, TAMRA/BHQ fluorescence; further: potency means the concentration at half of the fitted maximal effect
Description: DNA polymerases, such as polymerase iota (Pol iota), are involved in DNA repair. Pol iota specifically plays an important role in translesion synthesis, where the normal high-fidelity DNA polymerases cannot proceed and DNA synthesis stalls. […] Thus, while Pol eta and most likely Pol iota's normal functions are to protect humans against the deleterious consequences of DNA damage, under certain conditions they can have deleterious effects on human health. As a consequence, small molecule inhibitors of Pol iota (identified from a high throughput replication assay) have potential therapeutic applications. A 1536-well format, fluorescence based, high-throughput screen (AID 588590) is developed in collaboration with the National Institute of Child Health & Human Development (NICHD) to screen for inhibitors of the […]. This screen is used to validate the activity of the selected compounds from the primary assay against the […]. Inhibition is the desired outcome for this assay. […]
Three microliters of reagents (buffer in column 3 and 4 as negative control while 10 nM Pol iota in columns 1, 2, and 5-48) were dispensed into a 1536-well black solid-bottom plate. […] The assay plates were initially read after 0 min and again after 10 min of kinetic reaction using the PerkinElmer Viewlux reader equipped with 525 nm excitation and 598 nm emission filters.

[2] = biological target: DNA polymerase eta (Homo sapiens) (UniProt Q9Y253); test: qHTS for Inhibitors of Polymerase Eta: Confirmatory Assay for Cherry-picked Compounds (AID 720502); details: Pol eta primer extension, TAMRA/BHQ fluorescence, 10 min; further: potency means the concentration at half of the fitted maximal effect
Procedure, shortened: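 The reaction starts with 50 nM final labeled DNA substrate added to Pol eta (10 nM) that had sat with compound for 15 min. TAMRA emission at 598 nm is read at 0 and 10 min.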

[3] = biological target: Tyrosyl-DNA phosphodiesterase 1 (Homo sapiens) (UniProt Q9NUW8); test: Confirmation Assay for Inhibitors of Tyrosyl-DNA Phosphodiesterase (TDP1) (AID 489007); details: recombinant human TDP1 enzymatic activity, dose-response; further: potency means the concentration at half of the fitted maximal effect; nearly all actives have a fitted effect of over 40% in size
Procedure, shortened: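 AlphaScreen read-out: streptavidin donor and anti-FITC acceptor beads (10 ug/ml) bind intact substrate, so Tdp1 removal of tyrosine-FITC lowers signal. Enzyme 1 nM, substrate 15 nM, 5 min reaction at room temperature after 15 min compound preincubation.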

[4] = biological target: Ferritin light chain (Equus caballus) (UniProt P02791); test: qHTS Validation Assay for Identification of Novel General Anesthetics (AID 2323); details: horse apoferritin, anesthetic-site fluorescent probe displacement; series mostly up to 76.9 µM
Procedure, shortened: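 10 uM horse-spleen apoferritin + 1-AMA (50% saturated, PBS); cpd pin-transferred, 10 min RT. Ex 380/Em 535 nm endpoint. Activity normalized between free 1-AMA and 1-AMA/apoferritin; 4-parameter Hill fit of concentration-response.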

[5] = Validation screen for inhibitors of Lassa infection (AID 463096; calls by dose curve); details: Lassa virus infection, cell-based; series mostly up to 46.1 µM

Sequence of Ferritin light chain (Equus caballus) (P02791 2-175 limits assumed): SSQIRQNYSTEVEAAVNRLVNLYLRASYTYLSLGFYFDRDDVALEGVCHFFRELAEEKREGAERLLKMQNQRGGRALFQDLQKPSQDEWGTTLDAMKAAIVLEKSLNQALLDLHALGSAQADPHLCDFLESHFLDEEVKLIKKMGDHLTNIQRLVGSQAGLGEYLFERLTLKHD
Sequence of DNA polymerase iota (Homo sapiens) (Q9UNA4 whole entry, looked up): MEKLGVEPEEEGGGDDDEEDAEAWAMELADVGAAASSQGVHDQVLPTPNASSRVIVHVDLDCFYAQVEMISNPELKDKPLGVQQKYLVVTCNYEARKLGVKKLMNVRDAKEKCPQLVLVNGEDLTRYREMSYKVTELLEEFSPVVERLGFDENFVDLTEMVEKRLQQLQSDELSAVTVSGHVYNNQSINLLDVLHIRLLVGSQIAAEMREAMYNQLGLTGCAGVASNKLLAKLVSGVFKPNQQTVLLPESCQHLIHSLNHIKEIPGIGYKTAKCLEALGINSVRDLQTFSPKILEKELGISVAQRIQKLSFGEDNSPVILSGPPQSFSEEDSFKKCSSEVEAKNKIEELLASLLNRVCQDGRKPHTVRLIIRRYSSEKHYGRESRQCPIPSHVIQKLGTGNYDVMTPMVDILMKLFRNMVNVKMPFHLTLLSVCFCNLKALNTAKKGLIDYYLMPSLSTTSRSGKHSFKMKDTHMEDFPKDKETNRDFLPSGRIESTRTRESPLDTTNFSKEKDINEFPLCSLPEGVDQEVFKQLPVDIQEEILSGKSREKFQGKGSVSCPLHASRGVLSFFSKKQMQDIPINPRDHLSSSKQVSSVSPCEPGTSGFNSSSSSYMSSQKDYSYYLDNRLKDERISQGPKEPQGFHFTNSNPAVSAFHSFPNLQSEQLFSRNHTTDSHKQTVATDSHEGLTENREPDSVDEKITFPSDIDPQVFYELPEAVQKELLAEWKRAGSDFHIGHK
Sequence of Tyrosyl-DNA phosphodiesterase 1 (Homo sapiens) (Q9NUW8 whole entry, looked up): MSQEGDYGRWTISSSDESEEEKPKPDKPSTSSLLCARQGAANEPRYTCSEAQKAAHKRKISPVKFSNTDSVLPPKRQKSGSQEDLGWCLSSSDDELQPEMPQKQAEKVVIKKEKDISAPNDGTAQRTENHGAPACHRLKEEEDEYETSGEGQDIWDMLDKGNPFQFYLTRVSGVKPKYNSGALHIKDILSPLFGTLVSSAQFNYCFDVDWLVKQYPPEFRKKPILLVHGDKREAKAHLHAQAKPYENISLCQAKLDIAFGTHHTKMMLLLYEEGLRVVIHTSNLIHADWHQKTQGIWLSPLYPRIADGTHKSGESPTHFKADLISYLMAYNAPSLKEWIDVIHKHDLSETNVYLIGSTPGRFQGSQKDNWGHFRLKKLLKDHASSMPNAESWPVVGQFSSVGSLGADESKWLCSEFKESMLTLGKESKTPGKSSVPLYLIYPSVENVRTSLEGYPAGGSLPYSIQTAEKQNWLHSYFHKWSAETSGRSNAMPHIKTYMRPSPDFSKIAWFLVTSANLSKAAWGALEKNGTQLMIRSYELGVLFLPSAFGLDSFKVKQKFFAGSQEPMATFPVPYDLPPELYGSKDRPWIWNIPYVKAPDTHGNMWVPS
Sequence of DNA polymerase eta (Homo sapiens) (Q9Y253 whole entry, looked up): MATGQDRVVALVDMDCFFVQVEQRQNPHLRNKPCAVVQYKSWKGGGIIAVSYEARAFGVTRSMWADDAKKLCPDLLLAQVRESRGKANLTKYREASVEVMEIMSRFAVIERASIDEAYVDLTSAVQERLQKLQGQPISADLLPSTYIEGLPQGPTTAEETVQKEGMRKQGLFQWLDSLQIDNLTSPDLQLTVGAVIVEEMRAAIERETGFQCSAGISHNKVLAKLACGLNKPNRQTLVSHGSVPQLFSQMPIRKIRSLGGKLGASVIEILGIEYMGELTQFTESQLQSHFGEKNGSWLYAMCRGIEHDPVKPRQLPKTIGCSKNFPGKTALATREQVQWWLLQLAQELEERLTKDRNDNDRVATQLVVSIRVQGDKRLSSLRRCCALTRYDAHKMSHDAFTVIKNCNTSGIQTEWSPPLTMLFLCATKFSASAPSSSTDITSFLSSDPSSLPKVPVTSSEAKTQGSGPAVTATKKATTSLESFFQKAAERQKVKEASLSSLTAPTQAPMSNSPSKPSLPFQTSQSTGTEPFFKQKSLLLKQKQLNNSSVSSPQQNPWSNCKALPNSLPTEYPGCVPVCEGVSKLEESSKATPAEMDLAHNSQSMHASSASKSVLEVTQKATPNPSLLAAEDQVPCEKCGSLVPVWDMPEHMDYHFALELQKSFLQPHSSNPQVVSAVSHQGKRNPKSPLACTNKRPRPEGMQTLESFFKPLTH

Which Potency [1] does the source give for Cc1c(C(=O)O)cccc1-n1c(C)cc(/C=C2\C(=O)NC(=O)N(c3ccc4c(c3)OCO4)C2=O)c1C here?
The Potency was 15 µM (active).

And the Potency [2]?
The Potency was 8.49 µM (active).

Which Potency [3] does the source give for O=C(O)c1cc[c]([Sb](=[O])([OH])[OH])cc1[N+](=O)[O-] here?
Its Potency is 2 µM (active).

Which outcome [4] does the source give for CN1C2CCC1CC(NC(=O)c1nn(C)c3ccccc13)C2 (stereo not given) here?
The outcome was “inactive”.

What about the outcome [5] of the same compound?
Its outcome is “inactive”.
